Tests used:
[1] = biological target: Sphingosine kinase 1 (Homo sapiens) (UniProt Q9NYA1); conditions: at 1 µM;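 further: mean SPHK1 inhibition value reported from the GSK PKIS kinase panel screen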
[2] = biological target: T1, Sphingosine kinase 2 (Homo sapiens) (UniProt Q9NRA0); conditions: at 0.1 µM
T1 sequence (whole entry): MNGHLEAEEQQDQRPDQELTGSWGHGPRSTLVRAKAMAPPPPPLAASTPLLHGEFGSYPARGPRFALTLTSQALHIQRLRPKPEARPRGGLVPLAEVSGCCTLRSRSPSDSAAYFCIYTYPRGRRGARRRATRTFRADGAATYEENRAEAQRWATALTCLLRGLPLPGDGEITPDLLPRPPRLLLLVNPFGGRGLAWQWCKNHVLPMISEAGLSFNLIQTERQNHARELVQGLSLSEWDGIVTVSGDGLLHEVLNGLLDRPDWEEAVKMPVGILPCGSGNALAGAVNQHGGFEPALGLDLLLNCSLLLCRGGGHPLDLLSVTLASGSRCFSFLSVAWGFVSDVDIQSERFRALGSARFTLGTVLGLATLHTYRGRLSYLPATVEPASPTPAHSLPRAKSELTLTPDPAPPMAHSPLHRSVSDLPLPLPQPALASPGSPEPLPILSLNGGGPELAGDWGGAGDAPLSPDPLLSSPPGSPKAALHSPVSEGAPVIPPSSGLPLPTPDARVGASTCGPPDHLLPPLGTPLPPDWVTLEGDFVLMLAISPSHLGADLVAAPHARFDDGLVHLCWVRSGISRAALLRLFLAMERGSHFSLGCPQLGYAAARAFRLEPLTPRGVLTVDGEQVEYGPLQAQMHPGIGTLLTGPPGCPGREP

[3] = biological target: T1, Sphingosine kinase 2 (Homo sapiens); conditions: at 1 µM
[4] = biological target: Casein kinase II subunit alpha (Homo sapiens) (UniProt P68400); conditions: at 0.1 µM
[5] = biological target: Casein kinase II subunit alpha (Homo sapiens) (UniProt P68400); conditions: at 1 µM
[6] = biological target: T2, Inhibitor of nuclear factor kappa-B kinase subunit alpha (Homo sapiens) (UniProt O15111); conditions: at 0.1 µM
T2 sequence (whole entry): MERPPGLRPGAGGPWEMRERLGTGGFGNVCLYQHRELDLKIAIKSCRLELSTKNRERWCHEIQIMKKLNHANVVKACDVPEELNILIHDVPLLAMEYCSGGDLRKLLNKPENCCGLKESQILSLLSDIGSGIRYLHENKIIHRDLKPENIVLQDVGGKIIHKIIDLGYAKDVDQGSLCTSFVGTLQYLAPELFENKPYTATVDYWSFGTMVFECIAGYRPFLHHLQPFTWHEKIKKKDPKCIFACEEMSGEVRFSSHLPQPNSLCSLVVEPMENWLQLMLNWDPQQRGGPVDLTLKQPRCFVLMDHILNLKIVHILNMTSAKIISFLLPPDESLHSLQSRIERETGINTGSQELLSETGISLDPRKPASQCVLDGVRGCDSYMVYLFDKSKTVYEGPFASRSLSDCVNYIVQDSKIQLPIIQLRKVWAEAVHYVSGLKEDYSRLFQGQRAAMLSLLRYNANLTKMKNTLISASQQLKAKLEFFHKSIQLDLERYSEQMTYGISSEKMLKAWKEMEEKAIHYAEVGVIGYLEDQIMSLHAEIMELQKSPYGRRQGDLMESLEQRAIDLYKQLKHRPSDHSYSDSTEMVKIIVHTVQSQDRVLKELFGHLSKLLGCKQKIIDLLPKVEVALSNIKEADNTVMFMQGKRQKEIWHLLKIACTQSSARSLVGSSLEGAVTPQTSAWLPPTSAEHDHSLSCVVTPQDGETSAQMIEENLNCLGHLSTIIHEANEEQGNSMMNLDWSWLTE

[7] = biological target: T2, Inhibitor of nuclear factor kappa-B kinase subunit alpha (Homo sapiens); conditions: at 1 µM
[8] = biological target: T3, Inhibitor of nuclear factor kappa-B kinase subunit beta (Homo sapiens) (UniProt O14920); conditions: at 0.1 µM
T3 sequence (whole entry): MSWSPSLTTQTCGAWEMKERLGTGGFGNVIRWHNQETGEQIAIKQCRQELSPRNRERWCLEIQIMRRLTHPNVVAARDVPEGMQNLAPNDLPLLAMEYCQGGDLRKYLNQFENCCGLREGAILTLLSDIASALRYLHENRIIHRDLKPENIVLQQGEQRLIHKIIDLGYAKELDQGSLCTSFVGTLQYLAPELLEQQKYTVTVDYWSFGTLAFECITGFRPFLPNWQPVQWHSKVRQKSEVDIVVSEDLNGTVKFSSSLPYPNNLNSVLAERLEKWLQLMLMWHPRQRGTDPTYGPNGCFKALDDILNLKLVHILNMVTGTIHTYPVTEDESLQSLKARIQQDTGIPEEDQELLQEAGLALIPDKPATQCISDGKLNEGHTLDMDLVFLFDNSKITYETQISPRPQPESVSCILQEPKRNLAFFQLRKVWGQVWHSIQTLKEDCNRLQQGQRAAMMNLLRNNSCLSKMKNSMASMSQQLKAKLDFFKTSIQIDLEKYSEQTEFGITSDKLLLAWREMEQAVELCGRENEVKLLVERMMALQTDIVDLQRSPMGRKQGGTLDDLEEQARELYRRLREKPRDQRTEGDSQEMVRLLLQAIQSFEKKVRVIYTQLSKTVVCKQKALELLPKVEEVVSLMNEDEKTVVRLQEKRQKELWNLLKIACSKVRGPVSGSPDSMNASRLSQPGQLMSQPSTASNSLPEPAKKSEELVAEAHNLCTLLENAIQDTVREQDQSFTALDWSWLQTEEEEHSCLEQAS

[9] = biological target: T3, Inhibitor of nuclear factor kappa-B kinase subunit beta (Homo sapiens); conditions: at 1 µM
[10] = biological target: T4, Inhibitor of nuclear factor kappa-B kinase subunit epsilon (Homo sapiens) (UniProt Q14164); conditions: at 0.1 µM
T4 sequence (whole entry): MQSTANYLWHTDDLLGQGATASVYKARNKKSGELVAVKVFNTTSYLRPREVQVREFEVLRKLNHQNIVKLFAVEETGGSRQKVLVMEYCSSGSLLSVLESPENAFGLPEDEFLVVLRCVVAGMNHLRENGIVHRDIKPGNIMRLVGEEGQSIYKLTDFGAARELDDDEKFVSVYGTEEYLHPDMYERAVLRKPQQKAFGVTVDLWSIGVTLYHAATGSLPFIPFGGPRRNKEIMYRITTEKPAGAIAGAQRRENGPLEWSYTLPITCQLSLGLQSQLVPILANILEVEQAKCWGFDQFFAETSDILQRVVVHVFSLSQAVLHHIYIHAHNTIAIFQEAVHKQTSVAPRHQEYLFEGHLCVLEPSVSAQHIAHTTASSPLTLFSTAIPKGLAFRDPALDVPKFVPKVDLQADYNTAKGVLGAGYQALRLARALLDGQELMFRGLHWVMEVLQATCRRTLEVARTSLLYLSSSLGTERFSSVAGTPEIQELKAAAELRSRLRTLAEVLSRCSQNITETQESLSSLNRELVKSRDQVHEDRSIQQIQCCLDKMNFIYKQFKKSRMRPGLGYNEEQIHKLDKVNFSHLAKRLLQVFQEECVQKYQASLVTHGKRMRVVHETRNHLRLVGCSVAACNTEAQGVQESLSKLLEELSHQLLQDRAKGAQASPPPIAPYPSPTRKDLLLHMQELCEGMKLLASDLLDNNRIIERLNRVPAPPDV

[11] = biological target: T4, Inhibitor of nuclear factor kappa-B kinase subunit epsilon (Homo sapiens); conditions: at 1 µM
[12] = biological target: T5, Serine/threonine-protein kinase Nek1 (Homo sapiens) (UniProt Q96PY6); conditions: at 0.1 µM
T5 sequence (whole entry): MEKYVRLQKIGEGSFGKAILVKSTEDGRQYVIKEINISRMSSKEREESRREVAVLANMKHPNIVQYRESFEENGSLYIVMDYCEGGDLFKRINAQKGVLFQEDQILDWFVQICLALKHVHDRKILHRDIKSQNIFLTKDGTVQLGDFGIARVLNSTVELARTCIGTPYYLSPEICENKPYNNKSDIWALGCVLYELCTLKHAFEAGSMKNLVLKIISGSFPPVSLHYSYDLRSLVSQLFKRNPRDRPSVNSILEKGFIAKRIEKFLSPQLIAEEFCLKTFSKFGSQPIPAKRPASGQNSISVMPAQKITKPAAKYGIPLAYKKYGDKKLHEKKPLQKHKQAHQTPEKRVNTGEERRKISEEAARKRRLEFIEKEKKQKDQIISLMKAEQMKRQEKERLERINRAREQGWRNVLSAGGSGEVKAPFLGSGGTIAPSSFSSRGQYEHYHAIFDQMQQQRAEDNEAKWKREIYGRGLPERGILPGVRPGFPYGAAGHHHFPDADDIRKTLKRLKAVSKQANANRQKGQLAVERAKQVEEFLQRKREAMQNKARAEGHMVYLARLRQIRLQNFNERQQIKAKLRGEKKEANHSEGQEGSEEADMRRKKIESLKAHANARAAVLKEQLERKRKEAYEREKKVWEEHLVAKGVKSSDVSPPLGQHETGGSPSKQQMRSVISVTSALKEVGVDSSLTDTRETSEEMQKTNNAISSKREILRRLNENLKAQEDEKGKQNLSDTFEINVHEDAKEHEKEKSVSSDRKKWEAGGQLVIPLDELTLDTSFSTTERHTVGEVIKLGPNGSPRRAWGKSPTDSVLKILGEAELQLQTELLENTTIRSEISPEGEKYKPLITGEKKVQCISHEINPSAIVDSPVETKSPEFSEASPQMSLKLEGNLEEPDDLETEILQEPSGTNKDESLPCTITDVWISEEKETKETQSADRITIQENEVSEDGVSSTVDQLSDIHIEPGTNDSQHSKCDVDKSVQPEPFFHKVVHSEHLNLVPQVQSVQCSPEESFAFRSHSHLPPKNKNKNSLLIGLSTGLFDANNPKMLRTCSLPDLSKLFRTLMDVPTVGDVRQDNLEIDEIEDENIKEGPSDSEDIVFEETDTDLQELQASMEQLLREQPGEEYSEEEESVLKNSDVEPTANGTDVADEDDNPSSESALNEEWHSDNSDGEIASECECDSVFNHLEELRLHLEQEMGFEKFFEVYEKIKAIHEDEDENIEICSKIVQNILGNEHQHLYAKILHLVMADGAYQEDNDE

[13] = biological target: T5, Serine/threonine-protein kinase Nek1 (Homo sapiens); conditions: at 1 µM
[14] = biological target: T6, Serine/threonine-protein kinase Nek2 (Homo sapiens) (UniProt P51955); conditions: at 0.1 µM
T6 sequence (whole entry): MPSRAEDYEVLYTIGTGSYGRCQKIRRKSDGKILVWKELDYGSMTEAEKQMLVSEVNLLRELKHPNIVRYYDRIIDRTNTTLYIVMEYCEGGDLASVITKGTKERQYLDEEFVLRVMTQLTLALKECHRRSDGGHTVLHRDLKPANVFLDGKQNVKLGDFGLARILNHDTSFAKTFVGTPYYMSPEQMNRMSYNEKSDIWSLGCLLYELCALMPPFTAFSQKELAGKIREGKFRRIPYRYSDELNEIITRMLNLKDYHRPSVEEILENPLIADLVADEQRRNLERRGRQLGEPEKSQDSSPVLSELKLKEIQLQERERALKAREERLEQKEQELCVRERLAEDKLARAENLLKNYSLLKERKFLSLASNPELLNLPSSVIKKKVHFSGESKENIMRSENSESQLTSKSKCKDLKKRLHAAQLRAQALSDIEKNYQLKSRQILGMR

[15] = biological target: T6, Serine/threonine-protein kinase Nek2 (Homo sapiens); conditions: at 1 µM
[16] = biological target: Serine/threonine-protein kinase Nek6 (Homo sapiens) (UniProt Q9HC98); conditions: at 0.1 µM
[17] = biological target: Serine/threonine-protein kinase Nek6 (Homo sapiens) (UniProt Q9HC98); conditions: at 1 µM
[18] = biological target: Serine/threonine-protein kinase Nek7 (Homo sapiens) (UniProt Q8TDX7); conditions: at 0.1 µM
[19] = biological target: Serine/threonine-protein kinase Nek7 (Homo sapiens) (UniProt Q8TDX7); conditions: at 1 µM
[20] = biological target: T7, Serine/threonine-protein kinase Nek9 (Homo sapiens) (UniProt Q8TD19); conditions: at 0.1 µM;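 further: reported value is the mean percent inhibition of NEK9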
T7 sequence (whole entry): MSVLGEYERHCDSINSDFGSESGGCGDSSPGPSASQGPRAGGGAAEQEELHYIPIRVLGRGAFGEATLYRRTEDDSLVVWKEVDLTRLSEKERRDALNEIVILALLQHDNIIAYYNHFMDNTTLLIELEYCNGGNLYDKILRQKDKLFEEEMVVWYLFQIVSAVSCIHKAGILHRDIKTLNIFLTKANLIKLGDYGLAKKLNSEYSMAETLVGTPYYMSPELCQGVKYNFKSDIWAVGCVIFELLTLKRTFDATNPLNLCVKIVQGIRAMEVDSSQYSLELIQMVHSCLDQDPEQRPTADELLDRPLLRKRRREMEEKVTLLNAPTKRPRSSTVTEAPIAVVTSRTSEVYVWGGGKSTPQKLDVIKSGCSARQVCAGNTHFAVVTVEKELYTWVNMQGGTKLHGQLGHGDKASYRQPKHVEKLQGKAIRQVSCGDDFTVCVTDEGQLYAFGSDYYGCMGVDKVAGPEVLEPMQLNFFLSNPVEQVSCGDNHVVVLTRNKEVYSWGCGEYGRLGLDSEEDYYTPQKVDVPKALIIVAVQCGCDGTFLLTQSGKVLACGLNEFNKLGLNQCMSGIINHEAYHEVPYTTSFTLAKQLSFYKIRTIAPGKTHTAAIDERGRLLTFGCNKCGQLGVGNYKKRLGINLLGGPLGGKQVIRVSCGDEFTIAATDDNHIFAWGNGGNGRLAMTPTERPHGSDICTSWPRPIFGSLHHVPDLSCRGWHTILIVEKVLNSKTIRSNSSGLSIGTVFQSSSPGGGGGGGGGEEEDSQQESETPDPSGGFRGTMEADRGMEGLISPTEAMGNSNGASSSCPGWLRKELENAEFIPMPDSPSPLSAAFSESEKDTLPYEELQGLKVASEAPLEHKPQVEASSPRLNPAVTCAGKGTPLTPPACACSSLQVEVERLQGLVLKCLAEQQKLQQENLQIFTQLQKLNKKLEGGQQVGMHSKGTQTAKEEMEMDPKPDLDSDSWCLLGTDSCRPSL

Serine/threonine-protein kinase Nek7 (Homo sapiens), sequence (Q8TDX7 whole entry, looked up): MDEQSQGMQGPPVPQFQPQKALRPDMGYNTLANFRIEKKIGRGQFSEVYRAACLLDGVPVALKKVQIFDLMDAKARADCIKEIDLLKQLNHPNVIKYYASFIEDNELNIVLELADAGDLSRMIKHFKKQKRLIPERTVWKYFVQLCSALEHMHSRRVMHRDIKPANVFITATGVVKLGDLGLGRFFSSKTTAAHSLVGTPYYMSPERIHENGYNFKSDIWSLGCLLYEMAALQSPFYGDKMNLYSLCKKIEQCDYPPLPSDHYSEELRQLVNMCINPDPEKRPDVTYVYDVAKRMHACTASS
Casein kinase II subunit alpha (Homo sapiens), sequence (P68400 whole entry, looked up): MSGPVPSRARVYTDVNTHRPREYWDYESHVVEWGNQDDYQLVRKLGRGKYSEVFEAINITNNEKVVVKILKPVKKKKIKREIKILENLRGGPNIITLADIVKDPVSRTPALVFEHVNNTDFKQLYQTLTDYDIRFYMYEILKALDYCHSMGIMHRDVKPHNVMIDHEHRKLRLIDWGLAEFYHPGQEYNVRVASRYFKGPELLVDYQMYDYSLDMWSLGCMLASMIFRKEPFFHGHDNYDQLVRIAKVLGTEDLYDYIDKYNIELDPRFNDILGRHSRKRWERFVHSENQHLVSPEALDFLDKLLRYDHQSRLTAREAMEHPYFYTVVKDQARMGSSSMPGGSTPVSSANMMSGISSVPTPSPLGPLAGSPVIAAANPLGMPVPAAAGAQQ
Serine/threonine-protein kinase Nek6 (Homo sapiens), sequence (Q9HC98 whole entry): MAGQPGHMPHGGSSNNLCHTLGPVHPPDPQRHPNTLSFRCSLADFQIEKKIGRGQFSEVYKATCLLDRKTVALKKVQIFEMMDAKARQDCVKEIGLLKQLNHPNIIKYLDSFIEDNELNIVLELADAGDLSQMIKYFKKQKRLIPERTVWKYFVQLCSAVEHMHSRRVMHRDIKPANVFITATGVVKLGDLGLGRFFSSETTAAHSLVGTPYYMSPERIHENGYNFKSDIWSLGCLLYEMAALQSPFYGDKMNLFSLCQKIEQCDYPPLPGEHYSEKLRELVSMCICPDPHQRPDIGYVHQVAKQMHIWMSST
Sphingosine kinase 1 (Homo sapiens), sequence (Q9NYA1 whole entry): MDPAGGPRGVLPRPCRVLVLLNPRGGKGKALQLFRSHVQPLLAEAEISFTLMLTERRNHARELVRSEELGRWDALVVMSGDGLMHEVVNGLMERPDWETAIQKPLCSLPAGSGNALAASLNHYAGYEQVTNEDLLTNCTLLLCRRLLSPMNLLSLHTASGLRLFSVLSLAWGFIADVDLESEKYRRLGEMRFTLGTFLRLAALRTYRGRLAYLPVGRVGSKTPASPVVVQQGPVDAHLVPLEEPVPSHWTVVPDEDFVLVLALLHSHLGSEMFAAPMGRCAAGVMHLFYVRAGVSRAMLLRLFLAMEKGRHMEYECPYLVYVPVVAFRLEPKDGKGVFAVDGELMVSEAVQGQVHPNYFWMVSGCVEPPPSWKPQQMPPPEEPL

SMILES | inhibition [1] [%] | inhibition [2] [%] | inhibition [3] [%] | inhibition [4] [%] | inhibition [5] [%] | inhibition [6] [%] | inhibition [7] [%] | inhibition [8] [%] | inhibition [9] [%] | inhibition [10] [%] | inhibition [11] [%] | inhibition [12] [%] | inhibition [13] [%] | inhibition [14] [%] | inhibition [15] [%] | inhibition [16] [%] | inhibition [17] [%] | inhibition [18] [%] | inhibition [19] [%] | inhibition [20] [%]
CC(C)=Cc1cccc2c1/C(=N/Nc1ccc(S(N)(=O)=O)cc1)C(=O)N2 | 3.96 | 0.66 | 0.76 | 1.84 | 10.6 | 3.49 | 3 | 1.01 | 2.88 | 5.72 | 21.9 | 0.48 | 2.3 | -1.83 | -0.31 | 1.86 | 0.97 | -1.18 | -0.48 | 4.67
Nc1ncnc2occ(-c3ccc(NC(=O)Nc4cc(C(F)(F)F)cc(C(F)(F)F)c4)cc3)c12 | -0.76 | 1.12 | -0.25 | 0.36 | -5.3 | -5.23 | -3.15 | -0.04 | 1.07 | -2.4 | 5.33 | 1.24 | 6.51 | 3.72 | 15.5 | -0.98 | 0.99 | 2.34 | 0.46 | 5.43

Source: ChEMBL document CHEMBL1961873, “Compounds: GSK PKIS; Assays: Nanosyn kinase panel” (2012)
